According to PubChem BioAssay AID2289 (National Center for Advancing Translational Sciences (NCATS), 2010):
The campaign covered roughly 340,000 compounds. About 3,300 (0.97%) were called active. Not shown: some 9% with an inconclusive outcome. Calls follow the shape of the dose curve; as a rule, active = well fitted inhibition curve with a large enough effect; inconclusive = small, poorly fitted or top-dose-only effect, or effect the other way; inactive = flat fitted curve, though single readings scatter. This is one part of the list.

Assay: qHTS Assay for Modulators of miRNAs and/or Inhibitors of miR-21; also: nearly all actives have a fitted effect of over 55% in size
Conditions: HeLa miR-21-FLuc reporter, luciferase luminescence, 48 h; actives lower the signal
Summary of the method: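 Compounds were titrated across several concentrations (up to approximately 40 uM) and incubated 48 hours with HeLa miR-21-FLuc reporter cells (miR-21 target sequence downstream of FLuc, endogenous miR-21). Readout was firefly luciferase luminescence after lytic detection reagent.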
Potency is read from the fitted curve at half-maximal effect.

Potency, active:
O=C(O)c1cccc(N/N=C/C2=C(Cl)c3cc(Cl)ccc3SC2)c1 0.261 µM
O=C(COc1ccccc1Cl)NC(=O)NC1CCCC1 8.26 µM
O=C(Nc1ccc(F)cc1)/C(Cl)=C/c1ccccc1 1.31 µM
COc1cccc(/C=N/Nc2nc3ccccc3[nH]2)c1OC 2.93 µM
COCCCNC(=O)c1ccc(NC(=O)c2nsc3ccccc23)cc1 3.69 µM
COc1ccc(OCC(=O)Nc2cc(-c3nc4ccccc4s3)ccc2C)cc1 4.65 µM
O=C(COC(=O)c1cc2ccccc2oc1=O)Nc1ccc(F)cc1F 6.56 µM
COc1cc(/C=N/OCC(=O)Nc2cc(C)cc(C)c2)ccc1OCc1ccc(Cl)cc1 2.93 µM
COC(=O)c1c(-c2cccnc2)csc1NC(=O)c1ccc2c(c1)OCO2 1.04 µM
CCC(=O)Nc1cc(C(=O)OCC(=O)c2ccccc2)ccc1C 1.85 µM
C/C(=N\Nc1ccccc1C(=O)O)c1ccncc1 8.26 µM
CCC(=O)N1CCc2cc(CNS(=O)(=O)c3ccccc3F)ccc21 6.56 µM
COc1ccccc1C(=O)N=c1sc2c(C)ccc(OC)c2n1C 3.69 µM
CC(=O)c1sc(NC(=O)c2ccccc2F)nc1-c1ccccc1 3.29 µM
Cc1ccc(OCCCSc2ncccn2)cc1C 14.7 µM
CC(=O)C(C)Oc1ccc2c3c(c(=O)oc2c1)CCCC3 (stereo not given) 16.5 µM
Cc1ccc(OC(=O)c2cccc(S(=O)(=O)N3CCCC3)c2)c(-n2nc3ccccc3n2)c1 2.61 µM
CC(C)(C)CC(=O)Nc1nnc(-c2cccs2)s1 1.31 µM
N/C(=N\OC(=O)c1cccc2ccccc12)c1ccncc1 16.5 µM
COc1ccc(Nc2nc(N)nc(CSC(=S)N3CCCCC3)n2)cc1 14.7 µM
Cc1ccc(SCC(=O)c2ccc[nH]2)cc1 13.1 µM
COc1ccc(C(=O)/C=C/Nc2ccc(C)cn2)cc1OC 1.65 µM
O=C(O)c1cccc(N/N=C/c2cccs2)c1 0.0826 µM
Brc1ccc(-c2nnc(Cc3ccccc3)o2)cc1 13.1 µM
CCOC(=O)N/N=C\C=C\c1ccc2c(c1)OCO2 7.36 µM
Cc1nn2c(N)c(C#N)cnc2c1-c1ccccc1 16.5 µM
O=C(Nc1ccccc1)c1ccc(-c2ccccc2Cl)o1 3.69 µM
Fc1ccccc1CSc1nnc(-c2cccs2)o1 3.29 µM
O=C(Cn1cnc2ccccc2c1=O)c1ccc(Br)cc1 5.21 µM
COc1ccc(/C(N)=N/OC(=O)c2ccco2)cc1OC 1.85 µM
O=C(COc1ccccc1[N+](=O)[O-])Nc1cccnc1 8.26 µM
CCCc1nnc(NC(=O)Nc2ccccc2OC)s1 16.5 µM
COc1ccccc1OCC(=O)Nc1ccc2c(c1)OCCO2 8.26 µM
CC(C)c1ccc(N(C(=O)c2ccco2)C(C(=O)NC2CCCC2)c2ccncc2)cc1 (stereo not given) 6.56 µM
O=C(O)c1ccccc1OCc1nc2ccccc2s1 3.29 µM
Cc1cc(OCc2nc3ccccc3s2)ccc1N 1.17 µM
NC(=O)c1ccccc1OCc1nc2ccccc2s1 1.47 µM
OCc1cc(Br)ccc1OCc1nc2ccccc2s1 1.65 µM
O=C(NCCO)c1ccc2c3n(nc2c1)-c1ccc(Cl)cc1CO3 9.27 µM
CC(C)[C@@H](CO)NC(=O)c1ccc2c3n(nc2c1)-c1ccc(Cl)cc1CO3 1.85 µM
Cc1ccc2c(c1)COc1c3ccc(C(=O)NCCO)cc3nn1-2 5.21 µM
O=C(Nc1sc2c(c1C(=O)NCc1ccco1)CCCC2)c1cc(=O)c2ccccc2o1 5.85 µM
Cc1cc(CN(C)C(=O)c2cc(COc3ccc(F)cc3Cl)on2)n[nH]1 10.4 µM
Cc1nnc(CN(C)C(=O)c2cc(COc3ccc(F)cc3Cl)on2)o1 13.1 µM
COc1ccc(OCc2cc(C(=O)N(C)Cc3nnc(C)o3)no2)c(Cl)c1 14.7 µM
S=C(c1ccc(-c2ccc(Cl)c(Cl)c2)o1)N1CCOCC1 1.47 µM
N#CCCN1CCN(C(=S)c2ccc(-c3cccc(Cl)c3)o2)CC1 13.1 µM
O=[N+]([O-])c1cccc(-c2ccc(C(=S)N3CCOCC3)o2)c1 1.04 µM
S=C(c1ccc(-c2cccc(Cl)c2)o1)N1CCCCC1 1.31 µM
S=C(c1ccc(-c2cccc(Cl)c2)o1)N1CCOCC1 3.69 µM
COCCN=C1NN=C(c2ccc(C)c([N+](=O)[O-])c2)CS1 4.14 µM
C=C(C)CSc1nncn1/N=C/c1ccc(OC)cc1 11.7 µM
C=CCSc1nncn1/N=C/c1ccc(OC)cc1 2.61 µM
Cn1cccc1-c1nc2ccc([N+](=O)[O-])cc2[nH]1 2.07 µM
O=[N+]([O-])c1ccc2nc(-c3ccncc3)[nH]c2c1 18.5 µM
Fc1cc2nc(-c3ccncc3)[nH]c2cc1F 16.5 µM
CC1CCn2c(nc3cc(C(=O)NCc4ccccc4)ccc32)C1 (stereo not given) 7.36 µM
Cc1ccc(CNC(=O)c2ccc3c(c2)nc2n3CCCC2)cc1 18.5 µM
COc1ccc(-c2cc3nc4n(c(=O)c3s2)CCCCC4)cc1 0.369 µM
COc1cc(OC)cc(C(=O)Nc2ccc3nc4n(c(=O)c3c2)CCCCC4)c1 2.33 µM
COc1ccc(CNC(=O)c2ccc3c(c2)nc2n3CCCCC2)cc1 4.65 µM
CCOc1ccc(CNC(=O)c2ccc3c(c2)nc2n3CCCCC2)cc1 2.07 µM
COc1ccc(N=C2C(=Nc3ccc(OC)cc3)N(c3ccccc3)C(=S)N2C(=O)c2ccc(Cl)cc2)cc1 5.21 µM
CCc1ccc(-c2csc(NC(=O)COC(=O)CCc3nc4ccccc4s3)n2)cc1 2.07 µM
CCc1ccc(-c2csc(NC(=O)Oc3ccccc3)n2)cc1 3.69 µM
COc1ccc(-c2csc(NC(=O)COC(=O)c3ccco3)n2)cc1 3.69 µM
Cc1nc(N)sc1N=Nc1ccc(Br)cc1 0.736 µM
Cc1nc(N)sc1N=Nc1ccc(F)cc1 4.65 µM
Cc1nc(N)sc1N=Nc1ccccc1C(F)(F)F 5.21 µM
COCCN(CCOC)c1ncnc2c1cnn2-c1ccc(Cl)cc1 7.36 µM
Cc1cccc(-n2ncc3c(N(CCO)CCO)ncnc32)c1 5.21 µM
CCN(c1ccccc1)c1ncnc2c1cnn2-c1ccccc1 7.36 µM
CCCCN(c1ccccc1)c1ncnc2c1cnn2-c1ccc(Cl)cc1 5.85 µM
Cc1ccc2c(c1)c1cccc3c1n2CCN3CCC(N)=O 6.56 µM
CC(=O)N1CCn2c3ccc(C)cc3c3cccc1c32 14.7 µM
Clc1ccc(OCc2nc(-c3ccncc3)no2)c(Br)c1 1.65 µM
CC(Oc1ccc(Cl)cc1Cl)c1nc(-c2ccccn2)no1 (stereo not given) 6.56 µM
CC(C)(C)c1ccc(OCc2nc(-c3ccccn3)no2)c(Br)c1 1.65 µM
Clc1cc(Cl)c(OCc2nc(-c3ccccn3)no2)cc1Cl 0.736 µM
Nc1cnc(Nc2ccc(Br)cc2)nc1N 11.7 µM
Cc1ccc2c(c1)-c1nc3ccccc3cc1C2=NC1CCCCC1 0.656 µM
CC(C)CCn1cnc2c(sc3nc4c(cc32)CSC(C)(C)C4)c1=O 0.293 µM
CCCCn1cnc2c(sc3nc4c(cc32)CSC(C)(C)C4)c1=O 0.585 µM
COc1ccc(C(=O)COc2ccccc2C#N)cc1 4.65 µM
O=C(COc1ccccc1)Nc1ccc(Cl)cc1Cl 5.85 µM
COc1cccc(NC(=O)COc2ccc(C)cc2)c1 7.36 µM
NC(=O)c1ccccc1NC(=O)COc1ccc(Cl)cc1 4.65 µM
Cc1ccc(OCC(=O)Nc2ccccc2C(N)=O)cc1 1.17 µM
COC(=O)c1ccc(OCC(=O)c2cccc(OC)c2)cc1 10.4 µM
Cc1sc2c(c1C)C(=O)NC(c1ccccc1F)N2 (stereo not given) 7.36 µM
COc1ccc(OCCOc2ccccc2[N+](=O)[O-])cc1 6.56 µM
Cc1ccc(OCCOc2ccc(Br)cc2)c([N+](=O)[O-])n1 5.85 µM
Cc1ccc(OCCOc2cccc(Br)c2)c([N+](=O)[O-])n1 6.56 µM
COc1ccc(OCCOc2ccc(C)nc2[N+](=O)[O-])cc1 13.1 µM
O=C(O)c1cccc(-c2nnn(Cc3ccccc3)n2)c1 2.33 µM
O=C(O)c1cccc(-c2nnn(Cc3ccccc3Cl)n2)c1 0.414 µM
COc1ccc(CNC(=O)c2ccc(C(C)(C)C)cc2)cc1 5.85 µM
CC(C)(C)c1ccc(C(=O)NCc2ccccc2)cc1 14.7 µM
CC(C)(C)c1ccc(C(=O)NCCC(=O)N2CCCC2)cc1 2.33 µM
CCCc1nn(C)c(C(=O)Nc2cccc(C)c2)c1Cl 5.21 µM
CCCc1nn(C)c(C(=O)Nc2ccc3ccccc3c2)c1Cl 7.36 µM
CCCc1nn(C)c(C(=O)Nc2cccc(Cl)c2)c1Cl 7.36 µM
CCCc1nn(C)c(C(=O)Nc2ccccc2)c1Cl 1.85 µM
CCC1CN(C(=O)Nc2cccc3c2CCCC3)c2cc(C)ccc2O1 (stereo not given) 7.36 µM
COc1ccc(/C=C/c2nc3ccccc3n2Cc2ccc(OC)c(OC)c2)cc1 1.47 µM
